KB-3-1 cytotox = kills parental KB-3-1 adenocarcinoma cells. KB-3-1 viability, CellTiter-Glo ATP luminescence, 72 h. Potency, µM (highest dose often 46.1 µM), usual class: cytotoxic. 400,000 compounds, 1.4% hits; note: nearly all actives have a fitted effect of over 60% in size
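72 h, 37 °C compound treatment of KB-3-1 parental cells; CellTiter-Glo added, 10 min, luminescence read. Data corrected against DMSO-only plates and normalized before curve fitting.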
KB-V1 MDR tox = KB-V1 MDR subline cytotoxicity; KB-V1 MDR cells viability, CellTiter-Glo, 72 h; Potency, µM (highest dose often 46.1 µM), actives largely listed as cytotoxic; 400,000 compounds, 3.4% hits; AID 1347076; note: nearly all actives have a fitted effect of over 60% in size
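Luminescent ATP read-out (CellTiter-Glo, 10 min) measures survival of drug-selected KB-V1 MDR cells after 72 h, 37 degrees C compound exposure. Medium: phenol-red-free DMEM, 10% FBS. Values from fitted concentration-response curves.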
HT1080-NT tox = kills 2HG-producing HT-1080-NT fibrosarcoma cells; HT-1080-NT fibrosarcoma viability, CellTiter-Glo ATP luminescence, 48 h; Potency, µM (highest dose often 46.1 µM), without a hit: at the top dose activity, negative = less viability, usual class: cytotoxic; 360,000 compounds, 1.6% hits; AID 686970;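 note: NT is the 2HG producing partner of a matched IDH1 knockdown line; 0% = DMSO-treated cells and -100% = media-only wells without cells; nearly all actives have a fitted effect of over 55% in size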
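HT-1080-NT; 750 cells/well; 5% FBS RPMI; 48 h compound, 37 degrees C; CellTiter-Glo luminescence; curve fitting and curve-class assignment.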
TDP1 cell CPT = DT40-hTDP1 cell growth loss with CPT | chicken DT40 Tdp1-/-;hTDP1 cells + 20 nM CPT, ATP luminescence, 48 h | Potency, µM (doses to about 46.2 µM), without a hit: at the top dose activity change, negative = growth inhibition, hits mostly inhibitors | 420,000 compounds, 12% hits | AID 686979; note: nearly all actives have a fitted effect of over 55% in size
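Chicken DT40 Tdp1-/- cells complemented with human TDP1, 400 cells/well, exposed to compounds plus 20 nM camptothecin for at least 48 h at 37 C; viability read as ATP content by CellTiter-Glo luminescence.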
HT1080 IDH1KD tx = toxicity to HT-1080 IDH1 knockdown cells (counter line) | Potency, µM (doses to about 46.1 µM), inactives show at the highest dose activity, negative = toxicity, most hits filed as cytotoxic | HT-1080 IDH1 knockdown viability, ATP luminescence, 48 h | AID 686971 | 360,000 compounds, 2% hits;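 note: 0% = DMSO wells and -100% = cell-free medium wells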
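In this qHTS, HT-1080 cells depleted of IDH1 are exposed for 48 h at 37 °C to compound titrations. Toxicity is scored from CellTiter-Glo luminescence, with DMSO as full viability and medium alone as none.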
TDP1 cell noCPT = qHTS for Inhibitors of human tyrosyl-DNA phosphodiesterase 1 (TDP1): qHTS in cells in absence of CPT | AID 686978, 2013 | Potency, µM (titrated, usually from 46.2 µM), for inactives: at the top dose activity change, negative = growth inhibition, actives largely listed as inhibitors | 420,000 compounds, 15% hits | DT40 Tdp1-/- hTDP1 cells, no CPT, ATP luminescence, 48 h; note: nearly all actives have a fitted effect of over 55% in size
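Chicken DT40 Tdp1-/- cells complemented with human TDP1, screened without camptothecin (DMSO vehicle only), 400 cells/well. Compounds pin-transferred, cells incubated at 37 °C for at least 48 hr. Growth read as ATP-dependent luminescence (CellTiter-Glo, 30 min at RT).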
* = called active by the depositor. Only some compounds are listed: those with a hit (about 19% of all), similar ones and a draw of the others. Calls come from the whole dose curve; as a rule, active = well fitted curve in the direction sought with a large enough effect; inconclusive = small, poorly fitted or top-dose-only effect, or another doubt; inactive = no such curve, though single readings can be large; an effect the other way counts as inactive or inconclusive. Unless noted, % is set by controls: 0 for no effect and ±100 for the full control effect; potency is the fitted concentration of half-maximal effect.

For Cc1ccc(-n2nc(C(=O)c3ccccc3)n3c(=O)c(Cc4ccccc4)nnc23)cc1 the results were KB-3-1 cytotox inactive, KB-V1 MDR tox 16µM*, HT1080-NT tox -3%, TDP1 cell CPT inconclusive, HT1080 IDH1KD tx -3% and TDP1 cell noCPT 12µM*.
`CC1CN(c2nc(-c3ccc(Br)cc3)nnc2-c2ccccc2)CC(C)N1` (stereo unspecified) gave KB-3-1 cytotox inactive, KB-V1 MDR tox inactive, HT1080-NT tox -13%, TDP1 cell CPT 13µM*, HT1080 IDH1KD tx -1% and TDP1 cell noCPT 10µM*.
`C=C(C)c1cccc(C(C)(C)NC(=O)NC2CCN(Cc3ccccc3)CC2)c1` gave KB-3-1 cytotox inactive, KB-V1 MDR tox inactive, HT1080-NT tox -3%, TDP1 cell CPT inconclusive, HT1080 IDH1KD tx 0% and TDP1 cell noCPT 18µM*.
O=C(c1cccs1)N1C[C@@H](n2cc(C3CC3)nn2)[C@H](O)C[C@@H]1c1ccc(Cl)cc1 was read as KB-3-1 cytotox inactive, KB-V1 MDR tox inactive, HT1080-NT tox -13%, TDP1 cell CPT -9%, HT1080 IDH1KD tx -8% and TDP1 cell noCPT inconclusive.
`NS(=O)(=O)c1ccc(N2N=C(c3ccc(Br)cc3)CC2c2ccc(F)cc2)cc1` (stereo unspecified) gave KB-3-1 cytotox inconclusive, KB-V1 MDR tox inconclusive, HT1080-NT tox 6.5µM*, TDP1 cell CPT inconclusive, HT1080 IDH1KD tx 12µM* and TDP1 cell noCPT inconclusive.
`O=C(/C=C\c1cccs1)c1c(O)ccc2ccc(=O)oc12` gave KB-3-1 cytotox inconclusive, KB-V1 MDR tox inactive, HT1080-NT tox inconclusive, TDP1 cell CPT inconclusive, HT1080 IDH1KD tx 23µM* and TDP1 cell noCPT inconclusive.
CCOC(=O)/C(C#N)=C/c1c[nH]c2ccccc12 was read as KB-3-1 cytotox inactive, KB-V1 MDR tox inactive, HT1080-NT tox -16%, TDP1 cell CPT -27%, HT1080 IDH1KD tx -29% and TDP1 cell noCPT -13%.
COc1ccc(N(CC(=O)Nc2cccc(C(=O)O)c2)S(=O)(=O)c2c(C)noc2C)cc1 was read as KB-3-1 cytotox inactive, KB-V1 MDR tox inactive, HT1080-NT tox -2%, TDP1 cell CPT -8%, HT1080 IDH1KD tx 1% and TDP1 cell noCPT 0%.
Screening Cc1c(-c2ccc(/C=N/NC(=O)C(=O)Nc3ccccc3F)o2)cccc1[N+](=O)[O-] returned KB-3-1 cytotox inactive, KB-V1 MDR tox inactive, HT1080-NT tox 11%, TDP1 cell CPT 2%, HT1080 IDH1KD tx 5% and TDP1 cell noCPT -18%.
COCCNC(=O)CSCc1nc(-c2ccc(SC)cc2)oc1C was read as KB-3-1 cytotox inconclusive, KB-V1 MDR tox 9.2µM*, HT1080-NT tox 4%, TDP1 cell CPT -21%, HT1080 IDH1KD tx 3% and TDP1 cell noCPT inconclusive.
Cc1ccc(C(=O)NCC(c2ccco2)N2CCCCC2)s1 (stereo unspecified) was read as KB-3-1 cytotox inactive, KB-V1 MDR tox inactive, HT1080-NT tox -4%, TDP1 cell CPT inconclusive, HT1080 IDH1KD tx -3% and TDP1 cell noCPT inconclusive.
Screening Cc1[nH]ccc2cc3nc4ccccc4c3cc12 returned KB-3-1 cytotox inconclusive, KB-V1 MDR tox 10µM*, HT1080-NT tox 15µM*, TDP1 cell CPT 5.2µM*, HT1080 IDH1KD tx inconclusive and TDP1 cell noCPT 3.7µM*.
COc1ccc(CCNC(=O)Cc2c(C)c3cc4c(C(C)(C)C)coc4c(C)c3oc2=O)cc1OC was read as TDP1 cell CPT 6.5µM* and TDP1 cell noCPT 8.2µM*.
CN(C)CCCN(C(=O)c1cccs1)c1nc(-c2ccccc2)cs1 was read as KB-3-1 cytotox inactive, KB-V1 MDR tox 9.2µM*, HT1080-NT tox inconclusive, TDP1 cell CPT inconclusive, HT1080 IDH1KD tx inconclusive and TDP1 cell noCPT inconclusive.

Screens as filed in PubChem.
